According to ChEMBL document CHEMBL1961873, “Compounds: GSK PKIS; Assays: Nanosyn kinase panel” (2012):

What was measured:
[1] = biological target: T1, Inhibitor of nuclear factor kappa-B kinase subunit epsilon (Homo sapiens) (UniProt Q14164); conditions: at 1 µM;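 note: reported values are averaged percent inhibition figures against human IKKε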
T1 sequence (whole entry): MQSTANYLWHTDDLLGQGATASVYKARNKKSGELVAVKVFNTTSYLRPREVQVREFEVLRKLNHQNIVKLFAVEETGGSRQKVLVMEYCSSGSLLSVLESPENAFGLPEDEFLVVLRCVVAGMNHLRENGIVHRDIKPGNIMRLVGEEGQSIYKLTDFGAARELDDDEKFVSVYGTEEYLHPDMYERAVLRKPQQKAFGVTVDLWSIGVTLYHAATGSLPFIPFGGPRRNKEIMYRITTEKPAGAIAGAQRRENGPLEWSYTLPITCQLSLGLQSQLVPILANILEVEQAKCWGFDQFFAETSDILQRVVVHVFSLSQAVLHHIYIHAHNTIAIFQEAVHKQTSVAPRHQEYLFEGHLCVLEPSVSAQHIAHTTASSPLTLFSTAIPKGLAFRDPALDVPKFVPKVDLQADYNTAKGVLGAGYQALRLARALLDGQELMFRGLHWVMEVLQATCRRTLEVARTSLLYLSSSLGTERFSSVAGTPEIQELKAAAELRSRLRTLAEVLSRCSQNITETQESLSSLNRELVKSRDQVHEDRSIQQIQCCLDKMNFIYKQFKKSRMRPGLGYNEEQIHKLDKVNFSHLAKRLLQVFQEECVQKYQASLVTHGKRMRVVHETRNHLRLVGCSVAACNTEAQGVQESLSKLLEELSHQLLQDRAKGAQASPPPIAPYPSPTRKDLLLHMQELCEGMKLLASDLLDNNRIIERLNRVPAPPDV

[2] = biological target: T2, Serine/threonine-protein kinase Nek1 (Homo sapiens) (UniProt Q96PY6); conditions: at 0.1 µM
T2 sequence (whole entry): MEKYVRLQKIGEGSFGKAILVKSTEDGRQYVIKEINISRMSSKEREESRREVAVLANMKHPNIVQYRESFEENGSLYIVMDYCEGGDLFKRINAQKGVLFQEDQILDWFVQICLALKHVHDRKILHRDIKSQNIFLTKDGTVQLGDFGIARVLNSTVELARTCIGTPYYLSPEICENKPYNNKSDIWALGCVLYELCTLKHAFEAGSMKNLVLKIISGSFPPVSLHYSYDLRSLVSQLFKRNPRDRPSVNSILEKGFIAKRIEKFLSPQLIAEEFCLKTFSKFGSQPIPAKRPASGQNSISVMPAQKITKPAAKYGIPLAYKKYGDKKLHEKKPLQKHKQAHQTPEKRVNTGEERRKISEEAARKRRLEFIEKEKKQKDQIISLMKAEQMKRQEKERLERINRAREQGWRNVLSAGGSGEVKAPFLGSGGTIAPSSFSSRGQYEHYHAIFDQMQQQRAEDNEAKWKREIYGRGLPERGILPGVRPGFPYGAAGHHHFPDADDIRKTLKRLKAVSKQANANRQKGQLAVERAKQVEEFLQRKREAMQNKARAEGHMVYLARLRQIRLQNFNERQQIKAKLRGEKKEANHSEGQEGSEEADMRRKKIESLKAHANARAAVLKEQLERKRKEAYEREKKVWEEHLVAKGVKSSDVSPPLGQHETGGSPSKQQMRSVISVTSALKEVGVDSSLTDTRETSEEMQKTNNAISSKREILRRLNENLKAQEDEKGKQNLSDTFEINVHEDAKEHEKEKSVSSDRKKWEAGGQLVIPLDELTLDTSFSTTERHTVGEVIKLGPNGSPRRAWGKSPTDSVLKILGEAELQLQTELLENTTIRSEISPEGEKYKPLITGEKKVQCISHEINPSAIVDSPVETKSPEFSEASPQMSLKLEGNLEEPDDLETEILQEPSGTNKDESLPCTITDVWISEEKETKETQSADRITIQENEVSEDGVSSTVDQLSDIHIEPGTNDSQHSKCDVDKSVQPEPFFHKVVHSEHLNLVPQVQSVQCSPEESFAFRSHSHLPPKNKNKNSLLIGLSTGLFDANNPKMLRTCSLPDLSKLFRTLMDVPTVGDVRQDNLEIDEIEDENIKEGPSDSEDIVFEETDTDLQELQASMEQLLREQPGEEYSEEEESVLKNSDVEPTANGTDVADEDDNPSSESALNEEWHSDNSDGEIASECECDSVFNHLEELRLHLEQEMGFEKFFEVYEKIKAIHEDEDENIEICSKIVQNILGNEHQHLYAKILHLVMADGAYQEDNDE

[3] = biological target: T2, Serine/threonine-protein kinase Nek1 (Homo sapiens); conditions: at 1 µM
[4] = biological target: T3, Serine/threonine-protein kinase Nek2 (Homo sapiens) (UniProt P51955); conditions: at 0.1 µM
T3 sequence (whole entry): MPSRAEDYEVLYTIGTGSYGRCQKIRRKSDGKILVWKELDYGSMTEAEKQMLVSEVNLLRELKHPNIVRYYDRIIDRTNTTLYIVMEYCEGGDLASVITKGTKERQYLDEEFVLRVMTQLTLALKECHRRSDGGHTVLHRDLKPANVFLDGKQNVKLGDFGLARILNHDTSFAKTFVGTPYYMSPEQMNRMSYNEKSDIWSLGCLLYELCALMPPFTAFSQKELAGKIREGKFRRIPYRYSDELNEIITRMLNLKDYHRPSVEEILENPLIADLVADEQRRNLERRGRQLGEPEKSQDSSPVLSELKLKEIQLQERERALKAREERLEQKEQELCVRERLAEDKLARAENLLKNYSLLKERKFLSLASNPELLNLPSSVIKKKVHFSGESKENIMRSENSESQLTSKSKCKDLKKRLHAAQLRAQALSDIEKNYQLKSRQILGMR

[5] = biological target: T3, Serine/threonine-protein kinase Nek2 (Homo sapiens); conditions: at 1 µM
[6] = biological target: Serine/threonine-protein kinase Nek6 (Homo sapiens) (UniProt Q9HC98); conditions: at 0.1 µM
[7] = biological target: Serine/threonine-protein kinase Nek6 (Homo sapiens) (UniProt Q9HC98); conditions: at 1 µM
[8] = biological target: Serine/threonine-protein kinase Nek7 (Homo sapiens) (UniProt Q8TDX7); conditions: at 0.1 µM
[9] = biological target: Serine/threonine-protein kinase Nek7 (Homo sapiens) (UniProt Q8TDX7); conditions: at 1 µM
[10] = biological target: T4, Serine/threonine-protein kinase Nek9 (Homo sapiens) (UniProt Q8TD19); conditions: at 0.1 µM;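 note: reported value is the mean percent inhibition of NEK9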
T4 sequence (whole entry): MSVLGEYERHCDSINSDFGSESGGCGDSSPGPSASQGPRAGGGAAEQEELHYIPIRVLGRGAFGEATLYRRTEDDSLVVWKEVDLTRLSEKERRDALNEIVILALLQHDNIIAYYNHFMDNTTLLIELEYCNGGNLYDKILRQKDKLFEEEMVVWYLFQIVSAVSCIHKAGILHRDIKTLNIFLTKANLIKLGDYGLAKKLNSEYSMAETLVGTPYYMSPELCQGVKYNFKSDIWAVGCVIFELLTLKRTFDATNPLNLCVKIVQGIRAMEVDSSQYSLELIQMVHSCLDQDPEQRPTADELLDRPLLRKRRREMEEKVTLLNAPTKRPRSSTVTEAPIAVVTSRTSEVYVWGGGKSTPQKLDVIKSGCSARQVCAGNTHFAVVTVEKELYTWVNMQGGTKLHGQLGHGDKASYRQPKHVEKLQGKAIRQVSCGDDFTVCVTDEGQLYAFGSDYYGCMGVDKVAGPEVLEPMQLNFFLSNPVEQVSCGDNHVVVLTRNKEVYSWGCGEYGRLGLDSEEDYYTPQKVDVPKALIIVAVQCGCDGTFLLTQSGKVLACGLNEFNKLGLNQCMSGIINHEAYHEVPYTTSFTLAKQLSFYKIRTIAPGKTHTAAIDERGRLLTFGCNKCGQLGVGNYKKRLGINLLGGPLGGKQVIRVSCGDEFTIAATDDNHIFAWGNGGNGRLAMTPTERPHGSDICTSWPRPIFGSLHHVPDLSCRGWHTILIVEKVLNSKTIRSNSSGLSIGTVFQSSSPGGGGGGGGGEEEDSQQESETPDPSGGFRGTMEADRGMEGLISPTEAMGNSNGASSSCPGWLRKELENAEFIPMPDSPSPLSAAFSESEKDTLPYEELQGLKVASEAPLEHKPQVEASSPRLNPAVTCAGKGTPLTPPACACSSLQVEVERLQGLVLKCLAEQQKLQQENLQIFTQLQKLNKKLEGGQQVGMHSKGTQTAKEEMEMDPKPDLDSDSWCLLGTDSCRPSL

Chain of Serine/threonine-protein kinase Nek7 (Homo sapiens) (Q8TDX7 whole entry, looked up): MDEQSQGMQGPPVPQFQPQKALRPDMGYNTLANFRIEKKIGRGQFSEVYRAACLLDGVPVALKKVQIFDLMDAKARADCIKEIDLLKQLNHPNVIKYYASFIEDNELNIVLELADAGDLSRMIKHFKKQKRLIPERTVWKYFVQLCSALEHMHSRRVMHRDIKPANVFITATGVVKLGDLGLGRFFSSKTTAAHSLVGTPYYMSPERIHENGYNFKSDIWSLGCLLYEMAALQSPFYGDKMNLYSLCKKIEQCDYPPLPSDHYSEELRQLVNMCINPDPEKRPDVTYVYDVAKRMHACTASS
Chain of Serine/threonine-protein kinase Nek6 (Homo sapiens) (Q9HC98 whole entry): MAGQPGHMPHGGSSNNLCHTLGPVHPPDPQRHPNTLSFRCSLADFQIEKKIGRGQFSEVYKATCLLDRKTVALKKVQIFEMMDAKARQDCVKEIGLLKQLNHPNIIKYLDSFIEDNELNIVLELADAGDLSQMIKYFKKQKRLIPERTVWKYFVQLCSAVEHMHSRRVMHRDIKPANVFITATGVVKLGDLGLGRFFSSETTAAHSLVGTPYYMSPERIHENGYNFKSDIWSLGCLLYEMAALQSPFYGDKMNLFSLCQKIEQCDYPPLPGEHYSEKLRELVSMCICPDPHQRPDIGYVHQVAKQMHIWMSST

`CS(=O)(=O)CCNCc1ccc(-c2ccc3ncnc(Nc4ccc(OCc5cccc(F)c5)c(C(F)(F)F)c4)c3c2)o1` was tested, and the inhibition [1] was 2.73%, the inhibition [2] was 2.28% and the inhibition [3] was 4.09%. For the same molecule, the inhibition [4] was 4.44%, the inhibition [5] was 3.68% and the inhibition [6] was 2.48%. For the same molecule, the inhibition [7] was 3.62%, the inhibition [8] was 4.72% and the inhibition [9] was 4.32%. For the same molecule, the inhibition [10] was 7.55%.
